From PubChem
ELG1 DNA repair: qHTS screen for small molecules that inhibit ELG1-dependent DNA repair in human embryonic kidney (HEK293T) cells expressing luciferase-tagged ELG1 | AID 504467, 2011 | 2.3% of 330,000 active | Potency, µM (series often up to 46.1 µM), for inactives: at the highest dose activity change, negative = inhibition, most hits filed as inhibitors | HEK293T ELG1-luciferase reporter, luminescence, 16 h; DNA damage induced by 5-fluorouridine; further: on the % scale 0 is the no-effect control and ±100 the full control effect; nearly all actives have a fitted effect of over 55% in size
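Overnight (16 hr) co-exposure of 2,000 cells/well to 5-fluorouridine and compound at 37 °C preceded detection. Luciferase was quantified via ONE-Glo luminescence; loss of signal denotes inhibition.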
VP16 counter: VP16 counterscreen qHTS for inhibitors of ROR gamma transcriptional activity | Drosophila S2 Gal4-VP16 UAS-luciferase, luminescence, 20 h | Potency, µM (doses to about 53.6 µM), without a hit: at the top dose activity, negative = inhibition, hits mostly inhibitors | 3.5% of 310,000 active | AID 2546, 2010;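 further: Gal4-VP16 expression switched on by copper sulfate through the metallothionein promoter; on the % scale 0 is the no-effect control and ±100 the full control effect; nearly all actives have a fitted effect of over 50% in size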
MCF10A rereplic: A quantitative high throughput screen for small molecules that induce DNA re-replication in MCF 10a normal breast cells. MCF 10A DNA re-replication, Hoechst nuclear intensity, 48 h. Potency, µM (doses to about 46.1 µM), without a hit: top-dose activity, positive = re-replication, hits mostly activators. 2.9% of 350,000 active; further: % of control where 0% means no effect; nearly all actives have a fitted effect of over 50% in size
SW480 rereplic: A quantitative high throughput screen for small molecules that induce DNA re-replication in SW480 colon adenocarcinoma cells; SW480 DNA re-replication, Hoechst DNA content imaging, 48 h; Potency, µM (doses to about 46.1 µM), without a hit: at the top dose re-replication activation, most hits filed as activators; 1.8% of 340,000 active; AID 624297, 2012; further: % of control where 0% means no effect; nearly all actives have a fitted effect of over 55% in size
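Quantitative HTS format with DMSO vehicle controls; 48 hr drug incubation at 37 C, then 40 min Hoechst staining and scanning imager measurement at 405 nm excitation.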
RORg inh: qHTS for inhibitors of ROR gamma transcriptional activity. Nuclear receptor ROR-gamma (Mus musculus), P51450. Drosophila S2 Gal4-RORgamma UAS-luciferase reporter, 20 h. Potency, µM (top dose mostly 53.6 µM), inactives show top-dose activity change, negative = inhibition, actives largely listed as inhibitors. 5.4% of 310,000 active; further: on the % scale 0 is the no-effect control and ±100 the full control effect; nearly all actives have a fitted effect of over 60% in size
Target sequence (P51450 whole entry, looked up, the tested form may be a part): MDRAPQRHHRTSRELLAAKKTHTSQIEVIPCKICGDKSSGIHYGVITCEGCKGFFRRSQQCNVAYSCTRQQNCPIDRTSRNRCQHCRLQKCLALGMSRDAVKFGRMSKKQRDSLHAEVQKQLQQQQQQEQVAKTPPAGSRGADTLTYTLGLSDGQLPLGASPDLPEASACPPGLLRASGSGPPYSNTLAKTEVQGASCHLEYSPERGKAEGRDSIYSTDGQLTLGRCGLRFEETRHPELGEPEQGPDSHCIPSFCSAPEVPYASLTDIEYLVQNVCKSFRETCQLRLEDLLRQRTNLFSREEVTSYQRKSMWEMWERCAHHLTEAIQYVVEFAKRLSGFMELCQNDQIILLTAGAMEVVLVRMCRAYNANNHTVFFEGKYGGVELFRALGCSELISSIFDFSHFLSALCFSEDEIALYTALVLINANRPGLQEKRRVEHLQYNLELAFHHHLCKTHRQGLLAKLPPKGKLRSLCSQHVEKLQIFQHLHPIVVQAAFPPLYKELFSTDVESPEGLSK
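Stable Schneider cell line, Gal4 DNA-binding domain fused to ROR gamma, UAS-luciferase. Cmpd 1 hr RT → CuSO4 700 uM final → 20 hr RT → luciferase reagent 10 min → luminescence.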
The depositor's hits bear a star; ? = inconclusive; . = not tested or not shown; [ ] = dose if it differs, or a comment. Most compounds without a hit are left out; they make up all but 10% or so of the library. The call rests on the fitted dose curve; in most records, active means well fitted curve in the direction sought with a large enough effect; inconclusive means small, poorly fitted or top-dose-only effect, or another doubt; inactive means no such curve, though single readings can be large; an effect the other way counts as inactive or inconclusive. Potency means the concentration at half of the fitted maximal effect.

SMILES | ELG1 DNA repair | VP16 counter | MCF10A rereplic | SW480 rereplic | RORg inh
CN(c1ccc(OCC(=O)Nc2nc3ccccc3s2)cc1)S(=O)(=O)c1ccccc1 | 8.2µM* | ? | 7% | -10% | ?
COCCn1cnc2c(c1=O)c1nc3ccccc3nc1n2/N=C/c1ccc(OC)c(OC)c1 | 5.8µM* | -18% | 1% | ? | 27%
COc1ccc(NC(=S)NNC(=O)C2CC2c2ccc(C)cc2)cc1 (stereo unspecified) | -10% | -17% | ? | 18µM* | -21%
COc1ccc(-n2c(=O)c(-c3cc(F)cc(F)c3)nc3cncnc32)cc1 | . | -1% | . | . | -30%
CCc1nnc(NC(=O)CSc2nc(-c3ccccc3)cc(-c3ccc(F)cc3)c2C#N)s1 | -9% | -7% | 4.1µM* | 10µM* | ?
CCn1c(/C=C/c2ccccc2)nc2ccccc2c1=O | -19% | -7% | 5% | -15% | 33%
Cc1ccc(NC(=S)c2ccc(N(C)C)cc2)cc1 | ? | ? | ? | ? | 10µM*
Cc1sc(NC(=O)Cn2cnnn2)nc1-c1ccc(Cl)cc1 | -15% | -4% | -2% | 5% | 4%
CCn1c(-c2cc(-c3ccc(C)cc3)nc3ccccc23)n[nH]c1=S | -4% | -19% | -1% | -6% | 1.1µM*
O=C(NCc1ccccc1)C1CCCN(C(=O)c2ccc(F)cc2)C1 (stereo unspecified) | 0% | . | -5% | -3% | .
COc1ccc(/C=N\NC(=O)CCc2c(C)n[nH]c2C)c(OC)c1OC | -15% | -10% | 16% | -5% | -4%
O=C(NCc1ccco1)C1CCN(C(=O)c2ccc(Cl)cc2Cl)CC1 | 25% | -3% | -31% | -11% | -2%
COC(=O)c1ccc(Cl)c(NC(=O)NC23CC4CC(CC(C4)C2)C3)c1 | 21µM* | -12% | 8% | ? | -6%
CCc1ccc(NC(=O)CSc2nc3cc(C(=O)OC)ccc3c(=O)n2Cc2ccco2)cc1 | ? | -1% | -182%[0.0737 µM] | 17% | 2%
CC/C(=N\NC(N)=O)c1ccc(OC)c(OC)c1 | 19% | 1% | 9% | -16% | 5%
O=C(Nc1ccc(-c2nc3cccnc3s2)cc1)C1CCCO1 (stereo unspecified) | ? | 11µM* | ? | ? | 18µM*
Cc1ccc(Nc2nc(-c3ccc(F)cc3)cs2)nc1 | ? | ? | 15% | -4% | -26%
CC(C)Cc1nnc(NC(=O)c2cc(-c3ccccc3)nc3ccccc23)s1 | 14% | ? | -185%[0.0737 µM] | 4% | 4.5µM*
COc1ccc(C(=O)/C=C/c2ccc(N(C)C)cc2)c(OC)c1 | 13% | -6% | 16µM* | ? | -1%
Cc1ccc(C(=O)NC(=S)N2CCCC2)cc1 | 15% | 5µM* | 0% | -10% | 0.89µM*
CCCC(=O)Nc1ccc(S(=O)(=O)N2CCC(c3nc4ccccc4[nH]3)CC2)cc1 | ? | . | -4% | 2% | .
O=C1CCc2cc(S(=O)(=O)NC3CCCCC3)cc3c2N1CC3 | ? | . | ? | -533% | .
Cc1ccc(-n2c(Cn3c(C)nc4ccccc43)n[nH]c2=S)cc1 | 5% | -13% | -1% | ? | ?
COc1cc(NC(=O)COc2ccc(-n3ccnc3)cc2)cc(OC)c1 | ? | 5% | 4% | 7% | 7%
O=C(Nc1ccc(O)c(-c2nc3ccccc3o2)c1)C1(c2ccccc2)CCCC1 | 1% | 8.9µM* | -1% | 10% | 5.6µM*
SMILES | ELG1 DNA repair | VP16 counter | MCF10A rereplic | SW480 rereplic | RORg inh
COc1ccccc1CCNC(=O)C(=O)NCC1OCCN1S(=O)(=O)c1ccc(Br)cc1 (stereo unspecified) | ? | 35µM* | ? | 7% | ?
Nc1c(C(=O)NCc2ccco2)c2nc3ccccc3nc2n1CCc1ccc(F)cc1 | ? | ? | ? | 5.8µM* | -19%
CCCNC(=O)C(CC)NC(=O)c1cccc([N+](=O)[O-])c1 (stereo unspecified) | ? | . | 8% | 0% | .
Oc1ccc(/C=N/Nc2nccnc2Cl)c(O)c1 | ? | 16µM* | 4% | 6% | ?
O=C1CSCC(=O)N1c1ncc(C(F)(F)F)cc1Cl | -1% | -7% | 1% | -6%[9.22 µM] | 17%
Cc1nn(-c2ccccc2)c(C)c1/C=N/Nc1nc2ccccc2[nH]1 | ? | -2% | ? | ? | 5%
COc1ccc(NC(=S)NC(NC(=O)C(C)C)C(Cl)(Cl)Cl)c([N+](=O)[O-])c1 (stereo unspecified) | 9% | ? | 11% | ? | 18µM*
Cc1ccc(Cl)cc1N1CCN(C(=O)c2ccc3c(c2)CCN3S(C)(=O)=O)CC1 | -23% | -2% | . | . | 39%
COc1ccc(OCCn2cc(/C=N/NC(=O)c3ccncc3)c3ccccc32)cc1 | ? | 8.9µM* | 21% | 2% | 5µM*
Cc1nn(-c2ccccc2)c(N)c1Sc1cccc([N+](=O)[O-])c1 | -9% | -14% | 11% | -9% | 17%
CC(C)C[C@@H](CO)N1CCN(CCCc2ccccc2)CCC1=O | 4% | -11% | 3% | -12% | -10%
CNC(=S)Nc1cccc(C(C)=O)c1 | -7% | 0% | 0% | -3% | -14%
CC(C)c1ccc(C(C)NC(=S)NC2CCCCC2)cc1 (stereo unspecified) | 0% | 2.8µM* | ? | 5% | 1.4µM*
Cc1cc(C(=O)COC(=O)c2ccc[nH]c2=O)c(C)n1-c1ccc(Br)cc1 | ? | 0.4µM* | -2% | 0% | -27%
CNC(=S)Nc1ccc([N+](=O)[O-])cc1C | -13% | 2% | -17% | -9% | -5%
C/C(CC(=O)Nc1ccc(F)cc1F)=N\NC(=O)C(=O)N1CCCCC1 | ? | 28% | . | . | ?
O=C(O)C1CC=CCC1C(=O)NCCCN1CCCC1=O (stereo unspecified) | -6% | . | 17% | -13% | .
CCOC(=O)c1sc(NC(=O)CSc2n[nH]c(-c3ccccc3)n2)c(C#N)c1C | ? | 5.6µM* | 8.2µM* | 1% | 1.3µM*
